Screens deposited in PubChem BioAssay by several laboratories.
RN4220 kill = S. aureus RN4220 growth inhibition; OD600, 16 h; inhibition, % (concentration not given with the values); actives 0.33% (n = 330,000); AID 1259311; in the data active = inhibition above about 85%;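 note: plate controls were untreated cells for no effect and reference antibiotic for full effect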
PfHsp40 yeast = compounds rescuing yeast from Plasmodium falciparum HSP40 toxicity | S. cerevisiae expressing PfHsp40, growth rescue, ATP luminescence | growth rescue, % at 12.5 µM | actives 0.68% (n = 340,000) | AID 504582; in the data active = growth rescue above about 28%, passing the limit was not always enough; inconclusive = no clear call, values can overlap the other calls;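 note: yeast W303a lacking pdr1 and pdr3 grown in galactose medium; growth measured after three days at 30 °C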
ugtP null kill = growth inhibition of S. aureus ugtP deletion strain; AID 1259309; growth inhibition, % (concentration not given with the values); S. aureus RN4220 ugtP deletion, OD600 growth, 16 h; actives 0.54% (n = 330,000); in the data active = growth inhibition above about 68%;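 note: plate controls were untreated wells for no effect and antibiotic for full effect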
3CLpro inhibitor = SARS-CoV 3CLpro protease inhibition. P0C6X7. recombinant SARS-CoV 3CLpro, quenched FRET peptide cleavage. inhibition, % at 6 µM. actives 0.14% (n = 290,000). AID 1706; in the data active = inhibition above about 12%
BJeLR viability = BJeLR cell viability loss | BJeLR (HRASV12) viability, CellTiter-Glo ATP luminescence, 48 h | inhibition, % (concentration not given with the values) | actives 0.17% (n = 300,000) | AID 1554; in the data active = inhibition above about 50%; inconclusive = no clear call, values can overlap the other calls
Numbers without * were called inactive. Sampled rows, rich in hits. Any-hit rate of the full collection: about 1.3%.

Screening Cc1ccc(/C=C2\SC(=S)N(CC3CCCO3)C2=O)o1 (stereo unspecified) returned RN4220 kill 2, PfHsp40 yeast 2, ugtP null kill 5, 3CLpro inhibitor -6 and BJeLR viability 86*.
`Cc1cc2c(cc1C)CSC(c1ccccc1O)SC2` gave RN4220 kill -3, PfHsp40 yeast 12, ugtP null kill -20, 3CLpro inhibitor 5 and BJeLR viability 1.
COc1cccc(C=NNC(=O)c2nc(-c3ccccc3)cc(-c3ccccc3)n2)c1 was read as RN4220 kill -6 and ugtP null kill -23.
For CC1CCN(c2ccc3c(c2)S(=O)(=O)c2ccccc2C3=O)CC1 the results were RN4220 kill 4, PfHsp40 yeast 199*, ugtP null kill 4 and BJeLR viability -10.
`Brc1ccc(OCc2cn3ccccc3n2)cc1` gave PfHsp40 yeast 0, 3CLpro inhibitor 0 and BJeLR viability 6.
Screening CCCCC(=O)NC(c1ccccc1)c1ccc2cccnc2c1O (stereo unspecified) returned PfHsp40 yeast -1, 3CLpro inhibitor -1 and BJeLR viability 25.
`O=[N+]([O-])c1ccccc1CNC1CCCc2ccccc21` (stereo unspecified) gave RN4220 kill 16, PfHsp40 yeast 1, ugtP null kill 8, 3CLpro inhibitor 1 and BJeLR viability 5.
`CC(=O)c1cnc(Nc2nc(C)c3cc(C)c(C)cc3n2)nc1C` gave RN4220 kill 1, PfHsp40 yeast 0, ugtP null kill -7, 3CLpro inhibitor -8 and BJeLR viability -1.
`COc1ccc(NC(=O)c2cc(S(=O)(=O)N3CCOCC3)cn2C)c(OC)c1` gave RN4220 kill -11, PfHsp40 yeast 0, ugtP null kill -8, 3CLpro inhibitor 3 and BJeLR viability 6.
For COc1cc2ncc(C(=O)c3ccccc3)c(N3CCN(Cc4ccccc4)CC3)c2cc1OC the results were RN4220 kill -6, PfHsp40 yeast 54*, ugtP null kill 14, 3CLpro inhibitor 4 and BJeLR viability 12.
Cc1ccc(-n2nnnc2C(Cl)(Cl)c2nnnn2-c2ccc(C)cc2)cc1 was read as RN4220 kill 100*, PfHsp40 yeast -1, ugtP null kill 100*, 3CLpro inhibitor 4 and BJeLR viability 1.
CC1CCCCC1NC(=O)CSc1nncs1 (stereo unspecified) was read as RN4220 kill 2, PfHsp40 yeast -1, ugtP null kill -1, 3CLpro inhibitor -5 and BJeLR viability -11.
CCCCCc1nc2c(c(=O)c3ccccc3n2C)c(=O)n1C1CCCCCC1 was read as RN4220 kill 99*, PfHsp40 yeast 10, ugtP null kill 100*, 3CLpro inhibitor 0 and BJeLR viability 1.
For CCOC(=O)c1c(-c2ccccc2)oc2ccc(O)cc12 the results were RN4220 kill 2, PfHsp40 yeast 318*, ugtP null kill 3, 3CLpro inhibitor 2 and BJeLR viability -13.
For CCCn1ncc2c(Nc3ccc(C)c(C)c3)ncnc21 the results were RN4220 kill 16, PfHsp40 yeast -1, ugtP null kill 13, 3CLpro inhibitor -1 and BJeLR viability -11.
CC(C)CNC(=O)c1cc2nc3c(c(C(F)(F)F)n2n1)CCc1ccccc1-3 was read as RN4220 kill 7, PfHsp40 yeast 0, ugtP null kill 0, 3CLpro inhibitor 4 and BJeLR viability 4.
`CN(Cc1ccccc1)C(=O)CN1C(=O)c2ccccc2S1(=O)=O` gave RN4220 kill 2, PfHsp40 yeast -1, ugtP null kill 2, 3CLpro inhibitor 1 and BJeLR viability 0.
Fc1cccc2sc(Nc3nnc(-c4ccco4)o3)nc12 was read as RN4220 kill 50, PfHsp40 yeast 74*, ugtP null kill 38, 3CLpro inhibitor -4 and BJeLR viability 3.
Screening Cc1cc(C)c(O)c(-c2n[nH]c3c2C(c2cccc(O)c2)N(Cc2ccco2)C3=O)c1 (stereo unspecified) returned RN4220 kill 3, PfHsp40 yeast 3, ugtP null kill -16, 3CLpro inhibitor 10 and BJeLR viability -9.
`O=C(Nc1nnc(-c2ccccc2Cl)o1)c1ccc(S(=O)(=O)N2CCCCCC2)cc1` gave RN4220 kill 100*, ugtP null kill 96*, 3CLpro inhibitor 5 and BJeLR viability 10.
COc1cccc(OC)c1C(=O)NC(=S)NNC(=O)[C@H]1C[C@@H]1c1ccccc1 was read as RN4220 kill 17, PfHsp40 yeast 1, ugtP null kill -6, 3CLpro inhibitor 3 and BJeLR viability -15.
O=C(Oc1ccc(N(C(=O)c2ccncc2)S(=O)(=O)c2ccc(Cl)cc2)cc1)c1ccncc1 was read as RN4220 kill 1, PfHsp40 yeast 422*, ugtP null kill 9, 3CLpro inhibitor 0 and BJeLR viability 12.
Screening COC(=O)[C@]1(Cc2ccccc2)N[C@H](CN(C)C(=O)c2ccc(C)cc2)[C@@H]2C(=O)N(Cc3ccccc3)C(=O)[C@@H]21 returned RN4220 kill 0, PfHsp40 yeast 47* and ugtP null kill 3.
For Cc1ccc2[nH]c(=O)c(CN(Cc3cccs3)Cc3nnnn3CC3CCCO3)cc2c1 (stereo unspecified) the results were RN4220 kill 2, PfHsp40 yeast 105*, ugtP null kill -8, 3CLpro inhibitor 0 and BJeLR viability -11.
For O=C(NC1CCS(=O)(=O)C1)c1ccc2c(c1)OCO2 (stereo unspecified) the results were RN4220 kill 5, PfHsp40 yeast 44*, ugtP null kill -4 and BJeLR viability -2.
Cc1ccc(SCC(=O)NC2CCCCCC2)cc1 was read as PfHsp40 yeast -1, 3CLpro inhibitor -2 and BJeLR viability -4.
Screening NNC(=O)CCCCCCCCCCOCCCCO returned RN4220 kill 4, PfHsp40 yeast 0, ugtP null kill 5, 3CLpro inhibitor 0 and BJeLR viability 1.
`Cc1ccccc1NC(=O)N1CCN(S(=O)(=O)c2ccccc2)CC1` gave RN4220 kill -2, PfHsp40 yeast 0, ugtP null kill 0, 3CLpro inhibitor 3 and BJeLR viability -8.
`CCSC(=S)c1c(C)[nH]n(-c2ccccc2)c1=O` gave RN4220 kill 72, PfHsp40 yeast 34*, ugtP null kill 73, 3CLpro inhibitor 1 and BJeLR viability 8.
Cc1ccc(C)c(-c2csc(-c3cccnc3)n2)c1 was read as RN4220 kill -1, PfHsp40 yeast inconclusive, ugtP null kill -10, 3CLpro inhibitor 4 and BJeLR viability -4.
`CCCCN(C(=O)C1=COCCO1)c1c(N)n(CCC)c(=O)[nH]c1=O` gave RN4220 kill 3, PfHsp40 yeast 0, ugtP null kill 7 and BJeLR viability 9.
For Cc1ccc(-n2c(Cl)c(Cl)nc(Cl)c2=O)cc1 the results were RN4220 kill 100*, PfHsp40 yeast 42*, ugtP null kill 100* and 3CLpro inhibitor 4.
Screening N#CC(=NNc1ccc(OC(F)(F)F)cc1)C(N)=S returned RN4220 kill 82 and ugtP null kill 87*.
For CCOc1cc(CC(=O)NC(CC(C)C)c2ccccc2N2CCCCC2)ccc1C(=O)O (stereo unspecified) the results were RN4220 kill 10 and ugtP null kill 9.
